Data as given in PubChem BioAssay (NCATS).
Inconclusive results are not listed. Values without a mark were called inactive. The source made the active and inactive calls. Calls come from the whole dose curve; as a rule, active = well fitted cell-killing curve with a large enough effect; inconclusive = small, poorly fitted or top-dose-only effect, or effect the other way; inactive = flat fitted curve, though single readings scatter.

Each compound was assayed on Tov112D (assay: Primary qHTS to identify gynecologic anti-cancer compounds using libraries of approved drugs and bioactive compounds (AID 1345084; note: nearly all actives have a fitted effect of over 55% in size)). Conditions: Gynecologic cancer cell panel viability, ATPlite luminescence, 48 h; series mostly up to 57.5 µM; activity change, negative = cytotoxicity: at the top concentration.
Procedure, shortened: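 Cells, 1,000 per well, were allowed to settle for 16 h at 37 C before compound addition. Five concentrations were tested for 48 h, and viability was read by ATPlite luminescence after 15 min at room temperature.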
% is set by controls: 0 for no effect and ±100 for the full control effect; potency is the fitted concentration of half-maximal effect.

SMILES | activity change, negative = cytotoxicity | Potency
Fc1ccc(CN2CCC(Nc3ccc(C(F)(F)F)nn3)CC2)cc1F | -2.67% | 
Cc1nc(N2CCN(C(=O)c3ccco3)CC2)c2c3c(sc2n1)CCCC3 | 12.3% | 
CC(F)(F)CN1CCOc2c(nn(-c3ccccc3Cl)c2-c2ccc(Cl)cc2)C1=O | 3.39% | 
C=CC(=O)N1CCCC(n2nc(-c3ccc(Oc4ccccc4)cc3)c3c(N)ncnc32)C1 (stereo not given) | -5.54% | 
CN(C)c1cccc(Oc2cnc(Nc3cccc(O)c3)nc2)c1 | -3.13% | 
CC1CC(=O)C2=C(C1)C1OC1C1(O)C2C(=O)c2cccc(O)c2C1O (stereo not given) |  | 0.0891 µM (active)
O=C(Nc1nc2cc(C(F)(F)F)cc(NC3CC3)n2n1)c1cccnc1 |  | 7.94 µM (active)
OC1CCC(Nc2nc(-c3ccccc3)nc3[nH]ccc23)CC1 (stereo not given) | 27.7% | 
COC(=O)CC1OC(C)C2=C(O)c3c(O)cccc3C(=O)C23OC13 (stereo not given) |  | 6.31 µM (active)
Cn1ncc(Cl)c1-c1cc(C(=O)N[C@H](CN)Cc2ccc(F)c(F)c2)sc1Cl | -4.35% | 
Cc1nc2ccc(CN(C)c3ccc(C(=O)NC(CCC(=O)O)C(=O)O)s3)cc2c(=O)[nH]1 (stereo not given) |  | 0.282 µM (active)
COC1CC(=O)C23C(=O)NC(Cc4c[nH]c5ccccc45)C2C(C)C2(C)OC2C3/C=C/CC(C)CC1O (stereo not given) | -16% [at 25.3 µM] | 
Nc1ncnc2c1nc(Cl)n2C1OC2COP(=O)(O)OC2C1O (stereo not given) |  | 5.01 µM (active)
Cn1cc(-c2cnn3c(N)c(Br)c([C@@H]4CCCNC4)nc23)cn1 | -19% | 
COc1ccc(C[C@H]2COC(=O)[C@@H]2Cc2ccc(O[C@@H]3O[C@H](CO)[C@@H](O)[C@H](O)[C@H]3O)c(OC)c2)cc1OC | -18.6% [at 25.3 µM] | 
